Reference: ChEMBL document CHEMBL4513216, “Probing the Open Global Health Chemical Diversity Library for Multistage-Active Starting Points for Next-Generation Antimalarials” (ACS Infect Dis, 2020)
The whole screen tested about 65,000 compounds, of which about 2,100 (3.2%) showed an effect of 50% or more. The median lay at about -52%. Only a selection was taken, and strong results are over-represented in it overall.

system: Plasmodium falciparum; assay: Screen against P. falciparum Asexual Blood Stage (ABS), at 5uM; assay type: functional, Dd2; conditions: tested at 5 uM

| Structure (SMILES) | INHIBITION [%] |
| --- | --- |
| O=S(=O)(C1CC1)N1CCC2(CC1)CN(Cc1ccccn1)CCO2 | -110 |
| COc1ncccc1CN1C[C@H]2CCN(c3ncccn3)C[C@H]2C1 | -39 |
| CC(=O)N1C[C@H]2CNC[C@@]2(C(=O)NCCNc2ccncc2C)C1 | -37 |
| Cn1cc(CN2CCCC(CCc3ccccc3C(F)(F)F)C2)cn1 (stereo not given) | 87.9 |
| COc1ccc(C(=O)NCCCOC(C)c2ccccc2)c(OC)c1 (stereo not given) | 78.9 |
| CC(C)(C)n1cc(C2=CCN(CCc3ccccc3)CC2)cn1 | 68 |
| Cn1ccnc1CN1CCC2(CC(=O)N(c3ccccn3)C2)C1 (stereo not given) | -145 |
| COC[C@H]1CC[C@@H]2[C@@H](CCN2Cc2ccccn2)O1 | -7.67 |
| Cc1ccc(Cl)cc1N1CCC(CNC(=O)CCn2ccnc2)C1 (stereo not given) | 84.2 |
| Cc1ccc(C(=O)N2C[C@@H]3CCCO[C@@H]3[C@H](N3CCCC3)C2)cn1 | -108 |
| Cc1ccc(C(=O)N2C[C@H](N3CCOCC3)[C@@H]3OCCC[C@@H]32)cn1 | -62.2 |
| CN(C)CCN1CCC(NC2CSCCc3ccccc32)CC1 (stereo not given) | 76.5 |
| Fc1cnc(N2CCO[C@H]3CN(CC4CCCC4)C[C@H]32)nc1 | 25.4 |
| CCc1ccc(CN(CCN(C)C)Cc2ccc(C)s2)nc1 | 91.9 |
| Cc1cccc(CN2C[C@@H]3OCCN(S(=O)(=O)N(C)C)[C@@H]3C2)n1 | -43.1 |
| CCc1ncc(CN(CCc2ccccc2)Cc2cccs2)cn1 | -80.9 |
| COc1ccc(CNC(Cc2ccsc2)c2ncccc2C)cc1OC (stereo not given) | 74.7 |
| COc1ccc(C)cc1CN1CCC(c2cc3ncccc3cn2)CC1 | 78.2 |
| O=C(c1c[nH]c2ncccc12)N(Cc1ccco1)C1CCCC1 | 87 |
| CNc1nc(C)cc(NC2CCCN(C3Cc4ccccc4C3)C2)n1 (stereo not given) | 89.5 |
| CC1C(=O)Nc2cccnc2N1S(=O)(=O)c1ccc(C#N)c(Cl)c1 (stereo not given) | -88.9 |
| Cc1cccc(CN2CC[C@H]3[C@H]2CCN3Cc2cnn(C)c2)n1 | -127 |
| O=C(Nc1ccc(Cn2cccn2)cc1)N1CCC2(CC1)OCCO2 | -153 |
| CC[C@H]1CN2CC[C@H]1C[C@@H]2CNC(=O)Nc1cc(OC)cc(OC)c1 | 63.8 |

| Structure (SMILES) | INHIBITION [%] |
| --- | --- |
| CCN(C)C[C@@H]1CN(Cc2cccc(Cl)c2)C[C@@H]1CO | 83.6 |
| CC(Cn1cccn1)NCc1csc(-c2cccs2)n1 (stereo not given) | -268 |
| Cc1cc(CN2CC[C@]3(C[C@@H](OCC(=O)N(C)C)CO3)C2)no1 | -93 |
| C/C(=C\c1ccco1)CN(C)C(C)Cc1ccccn1 (stereo not given) | -54.2 |
| CN1CCN(Cc2ccsc2)Cc2cccnc21 | -81 |
| OC1(c2ccc(F)cc2)CCN(Cc2ccccc2N2CCCC2)CC1 | 71.9 |
| Cc1cccnc1CN(C)CC1(O)CCCN(CC2CCCCC2)C1=O (stereo not given) | 44.3 |
| Cc1c(C2SCC(=O)Nc3c2c(O)nn3C2CCCC2)cnn1C (stereo not given) | -70.4 |
| CN1CCC(n2cc3nc(N)[nH]cc-3c2=O)CC1 | -44.7 |
| Cc1ncc2c(c1CNC(=O)C1(C)CCCCO1)CCNC2 (stereo not given) | -63.8 |
| CCN1CCN(C[C@@H]2CN(c3ncc(Cl)cc3F)C[C@@H]2CO)CC1 | 92.2 |
| Cc1ccc2c(n1)N(C)CCN(CCN1CCCC1)C2 | -5.37 |
| CN1CCO[C@@H]2CN(S(=O)(=O)c3cccnc3)C[C@@H]2C1 | -79 |
| Cc1cccc(CN2CCC[C@@H]3CN(C(=O)c4ccco4)C[C@@H]32)n1 | -73.5 |
| COc1ccc(C(=O)C2CCCN(Cc3ccncc3)C2)c(OC)c1 (stereo not given) | -17.9 |
| c1cnc(N2CCO[C@H]3CN(Cc4ccsc4)C[C@H]32)nc1 | 35.9 |
| O=C(c1ncccn1)N1C[C@@H]2CN(CC3CC3)CCO[C@@H]2C1 | -14.4 |
| CS(=O)(=O)N1CCN(CC2CC2)c2ncccc2C1 | -25.9 |
| Cc1c(F)cccc1S(=O)(=O)NC(C)(C)CN | 80.9 |
| CN(C)CCn1nc(C2CCN(Cc3ccccc3)C2)c2cccnc21 (stereo not given) | 71.9 |
| COCCN(C)Cc1cc(Cl)ccc1OCC(O)CN1CCCCCC1 (stereo not given) | 83.9 |
| CCN1CCC2(COCc3cnc(NCC4CC4)nc32)C1 (stereo not given) | 1.43 |
| COCC(=O)NC(C)Cc1ccc(Br)cc1 (stereo not given) | 17.4 |
| Cn1ncc(NCc2cccc(OCC(F)(F)F)c2)c(Cl)c1=O | -44.7 |

| Structure (SMILES) | INHIBITION [%] |
| --- | --- |
| CCN1CCN(C(=O)c2cn(Cc3ccccc3)c3ncccc23)CC1 | 20.5 |
| CNS(=O)(=O)CC(=O)NC(C)Cc1cccc(Cl)c1 (stereo not given) | -15.4 |
| COc1ccc(-c2ccccc2CCN)c(OC)c1 | 81.6 |
| CCC(CNC1CCN(C(=O)N(C)C)CC1)Oc1ccccc1C (stereo not given) | 73.2 |
| CO[C@@H]1CC[C@H]2[C@H]1OCCN2CC1CC1 | -30.3 |
| CCCNC(=O)c1cn(C(C)(C)C)c2ncccc12 | -149 |
| CN(C)CCN(C)C(=O)Cn1cccc2cc(-c3ccc(F)cc3)nc1-2 | 86.8 |
| CO[C@@H]1CCN(Cc2ccccn2)[C@@H]2CN(Cc3ccco3)C[C@@H]21 | 81.6 |
| CCOCCC(=O)N1C[C@@H]2CC[C@H]1CN(Cc1ccncc1)C2 | -31.8 |
| COCCNc1c(C#N)c2c(c3nncn13)CN(C)CC2 | -128 |
| Fc1cccc(Nc2nc(N3CCCC3)nc3c2CNCC3)c1 | 84.3 |
| O=C(COc1ccc(Cl)cc1Cl)N1CCCSCC1CN1CCOCC1 (stereo not given) | -30 |
| c1cnc(N2CC3(CCN(Cc4ccncc4)C3)C2)nc1 | -104 |
| CCOc1ccccc1CNCC1CCN(CC(C)O)CC1 (stereo not given) | 75.9 |
| CCCOc1ccccc1CN[C@@H]1CCC[C@H]1Cc1cc(C)no1 | 84.9 |
| O=C(C1CCC1)N1CC[C@]2(O)CCN(Cc3ncccn3)C[C@@H]2C1 | -55.6 |
| O=C([C@@H]1C[C@@H]2CCN(Cc3ccccn3)C[C@H]2O1)N1CCCO1 | -36.6 |
| O=S1(=O)CCC(n2cc(C3=CCN(CCc4ccccc4)CC3)cn2)C1 (stereo not given) | -45.5 |
| COc1cc(OC)c(C2Nc3cc(Cl)ccc3C3=NCCN32)cc1OC (stereo not given) | 81.7 |
| CCCN1CCCC(O)(c2nc(C)c(COc3ccccc3)s2)CC1 (stereo not given) | 83.2 |
| O=C1NCC[C@]12CN(Cc1cccnc1)C[C@H]2c1ccccc1 | -11.5 |
| O=C1CSC(c2ccc(O)cc2)c2sccc2N1 (stereo not given) | -74.5 |
